# Data published in PubChem BioAssay (NCI).
# Values joined by “and” are separate entries in the source; they are usually repeats but may differ in a detail not shown here. Equal values may be shown once. About 83,000 compounds went through this panel and 20% of them were active in at least one assay; those are over-represented in the sample as a whole.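 Single-dose data. Exposure time 48 hours. Values below 10 considered active.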 Active and inactive are the calls of the source.
# How the values were obtained:
# Test in all cases: NCI-60 one-dose screen, 48 h (100 = growth as untreated, 0 = no growth, -100 = all killed)
# NCI-H23 lung = test system: NCI-H23 lung
# NCI-H226 lung = test system: NCI-H226 lung
# NCI-H322M lung = test system: NCI-H322M lung
# HOP-62 NSCLC = test system: HOP-62 NSCLC
# NCI-H460 lung = test system: NCI-H460 lung
# HOP-92 NSCLC = test system: HOP-92 NSCLC
# NCI-H522 lung = test system: NCI-H522 lung
# A549/ATCC NSCLC = test system: A549/ATCC NSCLC
# 786-0 renal = test system: 786-0 renal
# COLO 205 colon = test system: COLO 205 colon
smiles,measurement,setting,value
Cc1cc(O)c(C(C)C)cc1S(=O)(=O)O (tested in a mixture with another compound),growth,NCI-H23 lung; 10 µM unless noted,87.6% (inactive) and 13% (inactive) and 102% (inactive)
same,growth,NCI-H226 lung; 10 µM unless noted,89% (inactive) and 43.4% (inactive) and 93.8% (inactive)
same,growth,NCI-H322M lung; 10 µM unless noted,90.7% (inactive) and 24.7% (inactive) and 93.4% (inactive)
same,growth,HOP-62 NSCLC; 10 µM unless noted,77.5% (inactive) and 33.1% (inactive) and 106% (inactive)
same,growth,NCI-H460 lung; 10 µM unless noted,99.1% (inactive) and 1.34% (active) and 108% (inactive)
same,growth,HOP-92 NSCLC; 10 µM unless noted,89.5% (inactive) and 6.59% (active) and 77.8% (inactive)
same,growth,NCI-H522 lung; 10 µM unless noted,88.5% (inactive) and -20.5% (active)
same,growth,A549/ATCC NSCLC; 10 µM unless noted,90.1% (inactive) and 8.67% (active) and 102% (inactive)
same,growth,786-0 renal; 10 µM unless noted,87.2% (inactive) and 13% (inactive) and 116% (inactive)
same,growth,COLO 205 colon; 10 µM unless noted,124% (inactive) and -63.7% (active) and 103% (inactive)
O=C(O)c1sccc1O,growth,NCI-H23 lung; 10 µM,80.1% (inactive)
same,growth,NCI-H23 lung; 100 µM,37.2% (inactive)
same,growth,NCI-H226 lung; 10 µM,89.2% (inactive)
same,growth,NCI-H226 lung; 100 µM,74.1% (inactive)
same,growth,NCI-H322M lung; 10 µM,87.5% (inactive)
same,growth,NCI-H322M lung; 100 µM,50.9% (inactive)
same,growth,HOP-62 NSCLC; 10 µM,102% (inactive)
same,growth,HOP-62 NSCLC; 100 µM,34.1% (inactive)
same,growth,NCI-H460 lung; 10 µM,91.2% (inactive)
same,growth,NCI-H460 lung; 100 µM,30.1% (inactive)
same,growth,HOP-92 NSCLC; 10 µM,66.9% (inactive)
same,growth,HOP-92 NSCLC; 100 µM,26.9% (inactive)
same,growth,NCI-H522 lung; 10 µM,64.5% (inactive)
same,growth,NCI-H522 lung; 100 µM,-32.6% (active)
same,growth,A549/ATCC NSCLC; 10 µM,82.5% (inactive)
same,growth,A549/ATCC NSCLC; 100 µM,38.8% (inactive)
same,growth,786-0 renal; 10 µM,99.1% (inactive)
same,growth,786-0 renal; 100 µM,47.6% (inactive)
same,growth,COLO 205 colon; 10 µM,111% (inactive)
same,growth,COLO 205 colon; 100 µM,84.6% (inactive)
CN1CCN(C2CCN(C(=O)Nc3cc(Oc4ccc(NC(=O)C5(C(=O)Nc6ccc(F)cc6)CC5)c(F)c4)ccn3)CC2)CC1,growth,NCI-H23 lung; 10 µM unless noted,-44.6% (active) and 73.4% (inactive)
same,growth,NCI-H226 lung; 10 µM unless noted,-4.95% (active) and 76.4% (inactive)
same,growth,NCI-H322M lung; 10 µM unless noted,-27.6% (active) and 94% (inactive)
same,growth,HOP-62 NSCLC; 10 µM unless noted,-68.7% (active) and 110% (inactive)
same,growth,NCI-H460 lung; 10 µM unless noted,-50.4% (active) and 77.2% (inactive)
same,growth,HOP-92 NSCLC; 10 µM unless noted,-43.2% (active) and 68.1% (inactive)
same,growth,NCI-H522 lung; 10 µM unless noted,-66.2% (active) and 80.8% (inactive)
same,growth,A549/ATCC NSCLC; 10 µM unless noted,-13.9% (active) and 90.3% (inactive)
same,growth,786-0 renal; 10 µM unless noted,-72.9% (active) and 110% (inactive)
same,growth,COLO 205 colon; 10 µM unless noted,-78.3% (active) and 85.6% (inactive)
CCOc1ccc2c(S(=O)(=O)O)cccc2c1[N+](=O)[O-],growth,NCI-H23 lung; 10 µM unless noted,94.5% (inactive) and 102% (inactive)
same,growth,NCI-H226 lung; 10 µM unless noted,97.1% (inactive) and 94% (inactive)
same,growth,NCI-H322M lung; 10 µM unless noted,102% (inactive) and 104% (inactive)
same,growth,HOP-62 NSCLC; 10 µM unless noted,102% (inactive) and 105% (inactive)
same,growth,NCI-H460 lung; 10 µM unless noted,99.1% (inactive) and 105% (inactive)
same,growth,HOP-92 NSCLC; 10 µM unless noted,104% (inactive) and 78.3% (inactive)
same,growth,NCI-H522 lung; 10 µM unless noted,99.7% (inactive) and 122% (inactive)
same,growth,A549/ATCC NSCLC; 10 µM unless noted,97.2% (inactive) and 101% (inactive)
same,growth,786-0 renal; 10 µM unless noted,113% (inactive) and 111% (inactive)
same,growth,COLO 205 colon; 10 µM unless noted,107% (inactive) and 103% (inactive)
CN(C)c1ccc(C(=C2C=CC(=[N+](C)C)C=C2)c2ccccc2Cl)cc1,growth,NCI-H23 lung; 10 µM unless noted,-52.2% (active) and -82.2% (active)
same,growth,NCI-H226 lung; 10 µM unless noted,-41.3% (active) and -56.5% (active)
same,growth,NCI-H322M lung; 10 µM unless noted,-7.26% (active) and 10.3% (inactive)
same,growth,HOP-62 NSCLC; 10 µM unless noted,-43.7% (active) and -94.3% (active)
same,growth,NCI-H460 lung; 10 µM unless noted,-60.8% (active) and -49.7% (active)
same,growth,HOP-92 NSCLC; 10 µM unless noted,-78.2% (active) and -72% (active)
same,growth,NCI-H522 lung; 10 µM unless noted,-57.4% (active) and -56.5% (active)
same,growth,A549/ATCC NSCLC; 10 µM unless noted,-55.9% (active) and -34.5% (active)
same,growth,786-0 renal; 10 µM unless noted,-88.2% (active) and -100% (active)
same,growth,COLO 205 colon; 10 µM unless noted,-89.1% (active) and -90% (active)
CC#C[C@]1(O)CC[C@H]2[C@@H]3CCC4=CC(=O)CCC4=C3[C@@H](c3ccc4c(c3)OCO4)C[C@@]21C,growth,NCI-H23 lung; 10 µM,82.8% (inactive)
same,growth,NCI-H23 lung; 100 µM,-8.63% (active)
same,growth,NCI-H226 lung; 10 µM,85.2% (inactive)
same,growth,NCI-H226 lung; 100 µM,-21.7% (active)
same,growth,NCI-H322M lung; 10 µM,90% (inactive)
same,growth,NCI-H322M lung; 100 µM,7.01% (active)
same,growth,HOP-62 NSCLC; 10 µM,81.3% (inactive)
same,growth,HOP-62 NSCLC; 100 µM,-15.3% (active)
same,growth,NCI-H460 lung; 10 µM,90.5% (inactive)
same,growth,NCI-H460 lung; 100 µM,-45.9% (active)
same,growth,HOP-92 NSCLC; 10 µM,66.1% (inactive)
same,growth,HOP-92 NSCLC; 100 µM,-33.2% (active)
same,growth,NCI-H522 lung; 10 µM,62.4% (inactive)
same,growth,NCI-H522 lung; 100 µM,-37.9% (active)
same,growth,786-0 renal; 10 µM,69.5% (inactive)
same,growth,786-0 renal; 100 µM,-30.5% (active)
same,growth,COLO 205 colon; 10 µM unless noted,101% (inactive)
